A selection: hits, their analogues and other compounds. The true share with any hit is near 18%.
TDP1 inh: blocks human tyrosyl-DNA phosphodiesterase 1; actives 0.28% (n = 350,000); recombinant TDP1, AlphaScreen DNA substrate cleavage; Q9NUW8; Potency, µM (series often up to 130 µM), for inactives: top-dose activity change, negative = inhibition, actives largely listed as inhibitors; note: potency is the fitted concentration of half-maximal effect; % is set by controls: 0 for no effect and ±100 for the full control effect; nearly all actives have a fitted effect of over 40% in size
Target sequence (Q9NUW8 whole entry, looked up): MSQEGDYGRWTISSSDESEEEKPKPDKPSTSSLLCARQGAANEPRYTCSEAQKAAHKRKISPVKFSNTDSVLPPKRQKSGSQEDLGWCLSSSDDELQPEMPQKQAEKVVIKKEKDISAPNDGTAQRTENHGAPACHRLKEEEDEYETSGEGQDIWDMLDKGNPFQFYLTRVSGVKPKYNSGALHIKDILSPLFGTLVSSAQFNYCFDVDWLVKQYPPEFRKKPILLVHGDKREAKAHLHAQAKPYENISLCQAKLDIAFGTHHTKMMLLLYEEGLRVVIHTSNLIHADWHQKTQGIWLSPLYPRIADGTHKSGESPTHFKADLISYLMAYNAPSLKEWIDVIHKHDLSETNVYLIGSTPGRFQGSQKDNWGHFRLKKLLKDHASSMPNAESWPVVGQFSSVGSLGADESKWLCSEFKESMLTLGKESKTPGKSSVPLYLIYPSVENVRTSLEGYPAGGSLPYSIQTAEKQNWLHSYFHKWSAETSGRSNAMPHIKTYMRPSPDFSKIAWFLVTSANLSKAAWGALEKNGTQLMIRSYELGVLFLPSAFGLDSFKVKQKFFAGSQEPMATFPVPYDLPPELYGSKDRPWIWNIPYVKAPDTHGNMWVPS
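Recombinant E. coli-expressed Tdp1 (1 nM) preincubated with compound 15 min at RT, then 5'-biotin/3'-phosphotyrosine-FITC DNA substrate (15 nM) added for 5 min. AlphaScreen beads (10 ug/ml) added, 10 min RT; tyrosine-FITC cleavage read as signal loss.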
DT40 TDP1 CPT: growth inhibition of DT40 Tdp1-/-;hTDP1 cells with camptothecin (screen for TDP1 inhibitors); chicken DT40 Tdp1-/-;hTDP1 cells + 20 nM CPT, ATP luminescence, 48 h; Potency, µM (series often up to 46.2 µM), without a hit: at the highest dose activity change, negative = growth inhibition, hits mostly inhibitors; actives 12% (n = 420,000); AID 686979; note: potency is the fitted concentration of half-maximal effect; % is set by controls: 0 for no effect and ±100 for the full control effect; nearly all actives have a fitted effect of over 55% in size
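Chicken DT40 Tdp1-/- cells stably complemented with human TDP1 were seeded at 400 cells/well in medium containing 20 nM camptothecin, exposed to pin-transferred compounds, and grown at 37 °C for at least 48 hr. Viability was read as ATP luminescence.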
HepG2 tox: kills HepG2 cells in TGF-b inhibitor counter-screen; HepG2 CAGA-GFP viability, ATP luminescence, 18 h; Potency, µM (series often up to 46.1 µM), inactives show top-dose activity change, negative = cytotoxicity, actives largely listed as cytotoxic; actives 0.76% (n = 410,000); note: potency is the fitted concentration of half-maximal effect
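HepG2 CAGA-GFP cells (1000/well, DMEM with 1% FBS) received compound, then TGF-beta at 500 pg/mL final, and were incubated 18 hours at 37 degrees C. Viability was read by CellTiter-Glo luminescence. Media-only wells were set as complete cell-killing and DMSO as no toxicity.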
TGFb SMAD3 inh: inhibitors of TGF-b signaling | HepG2 CAGA-GFP TGF-b/SMAD3 reporter, GFP fluorescence, 18 h; TGF-beta stimulated, 500 pg/mL final | Potency, µM (titrated, usually from 46.1 µM), inactives show top-dose activity, negative = inhibition, most hits filed as inhibitors | actives 1.2% (n = 410,000) | AID 588855; note: potency is the fitted concentration of half-maximal effect; % is set by controls: 0 for no effect and ±100 for the full control effect; nearly all actives have a fitted effect of over 65% in size
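First, reporter cells (HEPG2 CAGA-GFP) rested 2 h at 37 degrees C. Next, compounds were pinned in and TGF-beta added to 500 pg/mL final. After 18 h, GFP was imaged per cell and summed per well.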
IL-1B inflam inh: blocks inflammasome-driven IL-1 beta release; THP-1 LPS/ATP IL-1B secretion, AlphaLISA, 16 h; hits give low values; activity change, % at 57.5 µM; actives 4.7% (n = 360,000); AID 743279; in the data active = activity change below about -50%; inconclusive = mostly about -30% to -49%; note: % is set by controls: 0 for no effect and ±100 for the full control effect
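Secreted IL-1B measured by AlphaLISA bead assay after 16 h compound exposure of THP-1 cells; compounds (final up to 57.5 uM) added 1 h before LPS (250 ng/mL) and ATP (1.25 mM) stimulation; lower signal means less secretion.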
TDP1 cell noCPT: qHTS for Inhibitors of human tyrosyl-DNA phosphodiesterase 1 (TDP1): qHTS in cells in absence of CPT | actives 15% (n = 420,000) | AID 686978, 2013 | DT40 Tdp1-/- hTDP1 cells, no CPT, ATP luminescence, 48 h | Potency, µM (top dose mostly 46.2 µM), for the others: at the highest dose activity change, negative = growth inhibition, hits mostly inhibitors; note: potency is the fitted concentration of half-maximal effect; % is set by controls: 0 for no effect and ±100 for the full control effect; nearly all actives have a fitted effect of over 55% in size
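Readout: luminescence from CellTiter-Glo after 30 min in the dark at RT. Cells: DT40 Tdp1-/- with stable hTDP1, 400/well. Exposure: compounds alone, ≥48 hr, 37 °C.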
An asterisk follows results filed as active; i = inactive; ? = inconclusive; . = no result shown; [ ] = remark or other dose. Unless noted, calls come from the whole dose curve; as a rule, active = well fitted curve in the direction sought with a large enough effect; inconclusive = small, poorly fitted or top-dose-only effect, or another doubt; inactive = no such curve, though single readings can be large; an effect the other way counts as inactive or inconclusive.

SMILES	TDP1 inh	DT40 TDP1 CPT	HepG2 tox	TGFb SMAD3 inh	IL-1B inflam inh	TDP1 cell noCPT
COc1cccc2cc(C(=O)NCCN3CCOCC3)c(=O)oc12	.	-4%	-3%	-2%	-10	-6%
O=C1CC(=C(c2ccccc2)c2ccccc2)C(=O)N1CCCN1CCN(c2cccc(Cl)c2)CC1	7%	?	1%	-13%	-20	?
CC(C)(C)c1ccc(C(=O)OCC(=O)N2CCC(c3ccccc3)=N2)cc1	1%	-28%	7%	12%	?	?
Cc1ccc(C(=O)Oc2oc(-c3ccco3)nc2C=Nc2ccc(Cl)cc2)cc1	6%	18µM*	-4%	9%	-51*	23µM*
O=C(NCC(c1ccco1)N1CCN(c2ccccc2)CC1)c1ccc2c(c1)OCO2 (configuration not stated)	-1%	?	3%	3%	12	?
CCN(CC)c1nn2c(=O)c(C(=O)NCc3ccccc3Br)cnc2s1	7%	23µM*	-2%	3%	.	?
CCCN(C(=O)c1ccc([N+](=O)[O-])c(C)c1)c1c(N)n(Cc2ccccc2)c(=O)[nH]c1=O	0%	1%	-1%	17%	-10	-8%
COc1ccc(Cn2ccnc2SCC(=O)NCc2ccccc2)cc1	2%	16µM*	-2%	-11%	.	?
O=C(CSc1nc(N2CCOCC2)nc(N2CCOCC2)n1)Nc1cccc(C(F)(F)F)c1	4%	-25%	12%	-10%	i	?
O=C(CN(c1ccc(Cl)c(C(F)(F)F)c1)S(=O)(=O)c1ccccc1)N/N=C/c1cccc2c1OCCO2	7%	?	2%	?	?	?
Cc1nn(-c2ccccc2)c(Cl)c1/C=C1\SC(=S)N(C)C1=O	-3%	?	-3%	-12%	3	?
O=C(CSc1nc2c([nH]c3ccccc32)c(=O)n1-c1ccc(Cl)cc1)NCc1ccccc1	3%	?	-13%	1%	.	?
Cc1cc(Cl)ccc1N(CC(=O)NCc1ccccc1)S(C)(=O)=O	1%	-30%	-5%	-9%	8	-4%
COc1ccc(NC(=O)CS(=O)(=O)c2ccc(Br)cc2)cc1	.	9%	12%	19%	4	5%
COc1cccc(CC2(CO)CCCN(Cc3ccc(CO)o3)C2)c1 (configuration not stated)	-3%	-15%	-3%	-4%	20	-3%
COc1ccc(-n2cc(C(=O)NCc3ccc(Cl)cc3)c3ccccc3c2=O)cc1	0%	?	-31%	?	.	?
COc1ccc(-c2ccc(CN3C(C(C)C)C(=O)N(Cc4cn(CC5CCCCC5)nn4)CCS3(=O)=O)cc2)cc1 (configuration not stated)	.	15µM*	-9%	?	-6	16µM*
COc1ccc(CC(=O)NC2CC(=O)N(c3ccc(C)c(C)c3)C2)cc1OC (configuration not stated)	3%	-9%	-13%	-1%	.	-22%
Cn1nnnc1SCCCNCc1ccc(-c2ccc(F)c(Cl)c2)o1	3%	?	-25%	-17%	.	?
COc1ccc(C(OCC(O)CN(C)C2CCCCC2)c2ccc(OC)cc2)cc1 (configuration not stated)	.	16µM*	-40%	1%	-71*	?
CCCCCN(C(=O)CCC(=O)OCC(=O)Nc1ccc(C)cc1F)c1c(N)n(CCCC)c(=O)[nH]c1=O	2%	?	-2%	0%	-25	-16%
CCCCCCCCCCNC(=O)C(=O)Nc1ccccn1	1%	-18%	17%	0%	25	?
COC(=O)c1cnc(N2CCN(c3ccccc3F)CC2)c2ccccc12	0%	?	-2%	-22%	.	16µM*
O=C(CN1C(=O)NC2(CCCCCC2)C1=O)Nc1ccc(OC(F)(F)F)cc1	.	15µM*	-29%	-8%	-22	9.2µM*
COc1ccc(NC(=O)CC2C(=O)N(c3cccc(OC)c3)C(=O)N2CCc2cccs2)cc1 (configuration not stated)	-6%	?	-3%	-1%	.	21µM*
SMILES	TDP1 inh	DT40 TDP1 CPT	HepG2 tox	TGFb SMAD3 inh	IL-1B inflam inh	TDP1 cell noCPT
C[C@@]12CCC=C[C@H]1[C@H](c1ccc3ccccc3c1/C=C/c1ccccc1)N(Cc1ccccc1)C2=O	4%	2.1µM*	-28%	-7%	38	?
Cc1ccc(S(=O)(=O)c2c(COC(=O)c3ccc(Cl)cc3)c(-c3ccccc3)nn2C)cc1	-2%	16µM*	2%	20%	0	?
COc1ccc(CNCCc2ccc([N+](=O)[O-])cc2)c(OC)c1OC	.	6.5µM*	-11%	-11%	-5	21µM*
O=C(CN1C(=O)CCc2cc(Br)ccc21)Nc1ccc(OC(F)(F)F)cc1	7%	?	-32%	-1%	.	-4%
c1ccc(-c2nc3nc4ccccc4nc3n2CC2CCCO2)cc1 (configuration not stated)	.	?	-30%	2%	-3	15µM*
CC(NC(=O)C(C)N1CCN(S(=O)(=O)c2ccccc2)CC1)c1ccccc1 (configuration not stated)	0%[56.1 µM]	-15%	2%	7%	0	-16%
O=C(Nc1cccnc1)c1ccccc1-c1ccccc1	5%	?	6%	19%	19	14%
CC(=O)Nc1ccc(S(=O)(=O)NNC(=O)COc2cc(C)ccc2C(C)C)cc1	8%	-29%	1%	5%	2	-12%
COCCNC(=O)Nc1ccc2nc(-c3cccs3)c(-c3cccs3)nc2c1	4%	?	-1%	8%	-54*	?
COc1cc(NC(=O)c2cc(-c3cccc(O)c3)on2)cc(OC)c1OC	2%	?	-31%	?	5	13µM*
NC1=NC[C@H](Cc2ccccc2)N1CCc1cc(C(F)(F)F)cc(C(F)(F)F)c1	1%	23µM*	-105%	?	-27	15µM*
Cc1ccc(N2CCN(C(=O)c3ccccc3Br)CC2)c(C)c1	1%	?	-10%	3%	-2	26µM*
CCN(CC)c1ccc(NC(=O)c2[nH]c(C)c(C(C)=O)c2C)c(C)c1	-4%	23µM*	-2%	-7%	-11	18µM*
Cc1nn(C(=O)c2cccc([N+](=O)[O-])c2)c(C)c1Cl	.	36%	9%	11%	21	22%
Nc1sc(-c2ccccc2)cc1C(=O)NCCc1c[nH]c2ccccc12	.	16µM*	.	.	-15	15µM*
Cc1cc(NC(=O)CSc2nc3ccccc3[nH]2)n(-c2ccccc2)n1	-1%	?	1%	-6%	0	?
CC(C)(C)CN1C(N)=NC[C@@H]1Cc1ccccc1	.	-2%	-10%	-13%	-4	-27%
